PubChem BioAssay AID485313 (National Center for Advancing Translational Sciences (NCATS), 2010)
Among all 320,000 compounds or so, about 7,600 (2.4%) were called active. Roughly 3% stayed inconclusive and do not appear here. The call rests on the fitted dose curve; in most records, active means well fitted activation curve with a large enough effect; inconclusive means small, poorly fitted or top-dose-only effect; inactive means no such curve, though single readings can be large or run the other way. The entries come from a sample that favours actives as a whole.

assay: qHTS Assay for NPC1 Promoter Activators; conditions: Huh7 NPC1 promoter luciferase reporter, 24 h; series mostly up to 9.22 µM; activation: at the top concentration; further: nearly all actives have a fitted effect of over 60% in size;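 on activation: reporter is driven by a mutant NPC1 promoter; % of control where 0% means no effect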
Procedure, shortened: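 Stable NPC1-promoter luciferase Huh7 line; cpd (DMSO) 24 h, 37 °C, 5% CO2; Amplite luciferase reagent 10 min RT; luminescence readout. qHTS format.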
Potency means the concentration at half of the fitted maximal effect.

Q: Which “activation” value does the source give for CCN1C(=O)[C@@H]2[C@@H](c3ccc(-c4cccc(Cl)c4)cc3)N3CCC[C@@]3(C(=O)OC)[C@@H]2C1=O here?
A: Its value is -0.11% (inactive).

Q: For O=S(=O)(NCCCN1CCOCC1)c1ccc(F)c(Cl)c1, which “activation” value is on record?
A: The value was -5.25% (inactive).

Q: Which Potency does the source give for O=C(Nc1ccc(F)cc1)c1cc2c(s1)CCCC2 here?
A: The Potency was 2.24 µM (active).

Q: For CCc1ccc(NC(=O)Cn2ncn3c(cc4ccccc43)c2=O)cc1, which “activation” value is on record?
A: The value was -5.3% (inactive).

Q: Which “activation” value does the source give for Cc1ccnc(NC(=O)c2ccco2)n1 here?
A: Its value is 1.97% (inactive).

Q: Which “activation” value does the source give for CCC[C@H]1CCCC/C=C\CCCC(=O)OCCN1C(=O)OC(C)(C)C here?
A: Its value is -2.58% (inactive).

Q: With CCc1cc(C(=O)Nc2nnc(C3CC3)s2)sc1C as the molecule, how does the “activation” value read?
A: Its value is 29.4% (inactive).

Q: Which “activation” value does the source give for COc1cccc(-n2c(SCC(=O)NC3CCS(=O)(=O)C3)nc3ccccc3c2=O)c1 (stereo not drawn) here?
A: The value was -2.85% (inactive).

Q: Which “activation” value does the source give for COc1ccc(N2CCN(C(=O)c3ccc4c(Cl)c5c(nc4c3)CCCC5)CC2)cc1 here?
A: Its value is -3.17% (inactive).

Q: With O=C(OCc1cc(=O)n2ccsc2n1)C1(c2ccc(Cl)cc2)CC1 as the molecule, how does the “activation” value read?
A: The value was 1.14% (inactive).

Q: For CC(C)(C)OC(=O)N/N=C/c1ccc(C(=O)O)cc1, which “activation” value is on record?
A: Its value is 0.842% (inactive).

Q: For CC(=O)NCCC(=O)Nc1cc(S(=O)(=O)N2CCCCC2)ccc1Oc1cccc(C)c1, which “activation” value is on record?
A: The value was -0.163% (inactive).

Q: Which Potency does the source give for CCCCCCOC(=O)NCC(O)c1ccccc1 (stereo not drawn) here?
A: The Potency was 3.98 µM (active).

Q: For O=C(OCc1ccc([N+](=O)[O-])cc1)c1ccccn1, which “activation” value is on record?
A: Its value is 1.88% (inactive).

Q: For O=C(COC(=O)c1ccccc1)c1ccc2c(c1)OCCO2, which Potency is on record?
A: Its Potency is 0.316 µM (active).

Q: With CCOCc1c(C(=O)N2CCN(Cc3ccc(Br)s3)CC2)oc2ccccc12 as the molecule, how does the “activation” value read?
A: The value was -2.8% (inactive).

Q: Which “activation” value does the source give for COc1ccc(N(CCC(=O)NCCc2ccccc2)S(=O)(=O)c2ccc(C)cc2C)cc1 here?
A: Its value is 22.4% (inactive).

Q: Which “activation” value does the source give for Cc1noc(C)c1COc1ccc(C(=O)NCCOc2ccccc2)cc1 here?
A: The value was 14% (inactive).

Q: For C/C(=N\Nc1ncc(Cl)cc1Cl)c1cccs1, which Potency is on record?
A: Its Potency is 1.78 µM (active).

Q: Which “activation” value does the source give for Cc1ccc(C(=O)Oc2coc(CSc3nnc(NC(=O)c4cccs4)s3)cc2=O)cc1C here?
A: Its value is 6.97% (inactive).

Q: Which “activation” value does the source give for O=C(CSCc1ccc(Cl)cc1)N1CCN(Cc2ccc3c(c2)OCO3)CC1 here?
A: The value was 0.607% (inactive).

Q: For Cc1ccc(S(=O)(=O)N2CCCCC2)cc1C(=O)N1CCN(CCO)CC1, which “activation” value is on record?
A: Its value is -1.62% (inactive).

Q: Which Potency does the source give for O=C(Nc1ccccc1)c1ccc2c(c1)OCO2 here?
A: Its Potency is 2.82 µM (active).

Q: Which Potency does the source give for Cc1cccc(/C(N)=N/OC(=O)c2ccccc2Cl)c1 here?
A: Its Potency is 0.0891 µM (active).

Q: With Cc1ccc(C(=O)NCC(c2cccs2)N(C)C)cc1S(=O)(=O)N1CCOCC1 (stereo not drawn) as the molecule, how does the “activation” value read?
A: Its value is 3.21% (inactive).

Q: For CC(C)CN(Cc1c(O)ccc2c(=O)c(-c3ccccc3)coc12)CC(C)C, which “activation” value is on record?
A: The value was -1.85% (inactive).

Q: With COc1ccc2[nH]cc(CCN3C(=O)c4ccc(C(=O)O)cc4C3=O)c2c1 as the molecule, how does the Potency read?
A: The Potency was 3.55 µM (active).

Q: With C=CCN1CCN(C(=O)CCCc2ccccc2)CC1 as the molecule, how does the Potency read?
A: Its Potency is 0.316 µM (active).

Q: Which “activation” value does the source give for O=C(CCNC(=O)c1ccc(Br)cc1)NCCCc1ccccc1 here?
A: Its value is 0.35% (inactive).

Q: With Cc1nnc(NC(=O)c2ccc3nccnc3c2)s1 as the molecule, how does the “activation” value read?
A: Its value is 10.6% (inactive).

Q: With O=C(NCC(=O)N1CCCCCCC1)c1ccccc1Cl as the molecule, how does the “activation” value read?
A: Its value is 0.782% (inactive).

Q: With CCOC(=O)N1CCN(S(=O)(=O)c2ccc3c(c2)C(C)C(=O)N3)CC1 (stereo not drawn) as the molecule, how does the “activation” value read?
A: The value was 1.11% (inactive).

Q: Which “activation” value does the source give for COc1ccc(-c2nnc(SC(C)C(=O)NC3CC3)o2)cc1 (stereo not drawn) here?
A: Its value is -0.432% (inactive).

Q: For COc1ccc(Cl)cc1NC(=O)COc1ccc2c(c1)OCO2, which “activation” value is on record?
A: The value was -1.02% (inactive).

Q: Which Potency does the source give for COc1ccc(C(=O)/C=C/Nc2ccccn2)cc1 here?
A: Its Potency is 0.1 µM (active).

Q: Which “activation” value does the source give for CCCCN(C(=O)C(CCSC)N1C(=O)c2ccccc2C1=O)c1c(N)n(CCC)c(=O)[nH]c1=O (stereo not drawn) here?
A: The value was -1.59% (inactive).

Q: Which Potency does the source give for Cn1c(=NC(=O)c2cnccn2)sc2ccccc21 here?
A: Its Potency is 2 µM (active).

Q: With CCCn1c(N)c(N(CCOC)C(=O)C2CCCC2)c(=O)[nH]c1=O as the molecule, how does the “activation” value read?
A: The value was -2.43% (inactive).

Q: With CCOc1cccc(/C=C/c2ccc3ccccc3n2)c1OC(C)=O as the molecule, how does the Potency read?
A: The Potency was 0.631 µM (active).

Q: For CC(C)Nc1nnc(SCC(=O)c2c[nH]c3ccccc23)s1, which “activation” value is on record?
A: Its value is 8.11% (inactive).

Q: With O=C(c1ccc(F)cc1)n1cc(C(=S)N2CCOCC2)c2ccccc21 as the molecule, how does the “activation” value read?
A: Its value is 1.36% (inactive).

Q: With CCN(C(=O)COC(=O)Cc1c(F)cccc1Cl)c1c(N)n(Cc2ccccc2)c(=O)[nH]c1=O as the molecule, how does the “activation” value read?
A: The value was -0.302% (inactive).

Q: Which “activation” value does the source give for COc1ccc(S(=O)(=O)N2CCOCC2)cc1C(=O)Nc1nc2ccccc2s1 here?
A: The value was -5.34% (inactive).

Q: Which “activation” value does the source give for O=C(NCCC1=CCCCC1)C1CCN(Cc2cnn(-c3ccccc3)c2-n2cccc2)CC1 here?
A: The value was 0.318% (inactive).

Q: With COc1cc([N+](=O)[O-])ccc1NC(=O)COC(=O)CCOc1ccc(C)cc1 as the molecule, how does the “activation” value read?
A: Its value is -18.1% (inactive).

Q: With Cc1ccnc(-n2sc3ccccc3c2=O)n1 as the molecule, how does the “activation” value read?
A: Its value is 0.72% (inactive).

Q: For COc1cc(OC)cc(C(=O)OCC(=O)Nc2ccc(F)cc2F)c1, which “activation” value is on record?
A: Its value is -1.57% (inactive).

Q: For CCOC(=O)C1CCN(S(=O)(=O)c2ccc3c(c2)N(C(C)=O)CCO3)CC1, which “activation” value is on record?
A: The value was -4.36% (inactive).

Q: For Cc1ccn2cc(C(=O)NC3CCN(Cc4ccccc4)CC3)nc2c1, which “activation” value is on record?
A: Its value is -3.61% (inactive).

Q: For CCCc1cc(-c2nc(-c3ccc(C)cc3)cs2)ccn1, which “activation” value is on record?
A: Its value is 1.46% (inactive).

Q: With COC(=O)c1cc(OC)c(OC)cc1NC(=O)CSc1ccc(C)cc1 as the molecule, how does the “activation” value read?
A: Its value is -1.59% (inactive).

Q: For COc1cccc(C(=O)Nc2ccc(N3CCCC3)cc2)c1, which Potency is on record?
A: The Potency was 0.891 µM (active).

Q: For O=C(CSc1ncnc2sccc12)N1CCN(C(=O)c2cccs2)CC1, which “activation” value is on record?
A: The value was 0.722% (inactive).

Q: With CC(C)CNC(=O)C(=O)Nc1ccc(N(C)C)cc1 as the molecule, how does the Potency read?
A: The Potency was 3.98 µM (active).

Q: Which “activation” value does the source give for COc1ccc(C)cc1NC(=O)CN1c2cccc3cccc(c23)S1(=O)=O here?
A: Its value is -1.54% (inactive).

Q: Which “activation” value does the source give for O=S(=O)(NC1CCN(S(=O)(=O)c2ccc3c(c2)OCCO3)CC1)c1c(F)cccc1F here?
A: The value was -2.67% (inactive).

Q: For CC1(C)O[C@@H]2[C@H](O1)[C@@H](COS(=O)(=O)O)O[C@H]2n1ccc(=O)[nH]c1=O, which “activation” value is on record?
A: Its value is 0.649% (inactive).

Q: For CN(CCOc1ccccc1)C(=O)c1cc(COc2c(F)cccc2F)on1, which “activation” value is on record?
A: Its value is -0.673% (inactive).

Q: With COc1ccc(NC(=O)c2ccc(C#CC(C)(C)O)cc2)cc1 as the molecule, how does the “activation” value read?
A: Its value is 8.18% (inactive).

Q: Which “activation” value does the source give for N#Cc1ccc(CN2CCN(CC(=O)Nc3ccccc3C(=O)NC3CC3)CC2)cc1 here?
A: The value was 0.497% (inactive).

Q: For Brc1ccccc1C1Nc2cccc3cccc(c23)N1, which “activation” value is on record?
A: The value was -5.12% (inactive).

Q: Which Potency does the source give for CCc1ccc(NC2Nc3cc(C)nn3S2)cc1 (stereo not drawn) here?
A: The Potency was 2.82 µM (active).

Q: Which “activation” value does the source give for O=C(NCCSc1ncc(-c2ccccc2)[nH]1)c1ccco1 here?
A: The value was 15.1% (inactive).

Q: For O=S(=O)(c1ccc(SCc2ccccc2)nc1)N1CCCCCC1, which “activation” value is on record?
A: Its value is 1.18% (inactive).

Q: With O=C(O)c1cccc(N=NN2CCCCCC2)c1 as the molecule, how does the Potency read?
A: Its Potency is 0.1 µM (active).

Q: With COC(=O)C1=CO[C@@H](O[C@@H]2O[C@H](CO)[C@@H](O)[C@H](O)[C@H]2O)C2C1C[C@H](O)[C@@H]2C (stereo partly drawn) as the molecule, how does the “activation” value read?
A: Its value is -0.388% (inactive).

Q: With CCN(C(=O)CSc1ncnc2sccc12)c1c(N)n(Cc2ccccc2)c(=O)[nH]c1=O as the molecule, how does the “activation” value read?
A: Its value is -2.5% (inactive).

Q: Which “activation” value does the source give for Cc1cnc(NC(=O)C2CCCC2)s1 here?
A: Its value is 11.4% (inactive).

Q: For CCC(C(=O)N1CCN(S(=O)(=O)c2sc(C(=O)O)c(C)c2C(=O)O)CC1)c1ccccc1 (stereo not drawn), which “activation” value is on record?
A: The value was -0.87% (inactive).

Q: With CCn1c(SCC(=O)Nc2ccc3c(c2)OCCO3)nnc1C(C)C as the molecule, how does the “activation” value read?
A: The value was 3.74% (inactive).

Q: Which “activation” value does the source give for O=C(CSc1nnc2n1CCCN2)c1ccccc1 here?
A: The value was 24.4% (inactive).

Q: For Cc1cccc(-n2ncc(Cl)c(Cl)c2=O)c1, which “activation” value is on record?
A: Its value is -43.6% (inactive).

Q: With COc1ccc(-c2cn3ccsc3n2)cc1 as the molecule, how does the Potency read?
A: The Potency was 1.58 µM (active).

Q: Which “activation” value does the source give for Cc1ccc(S(=O)(=O)CCC(=O)OCC(=O)NCCc2ccc(S(N)(=O)=O)cc2)cc1 here?
A: Its value is 0.187% (inactive).

Q: With CS(=O)(=O)N1CCN(C(=O)Cc2ccccc2)CC1 as the molecule, how does the “activation” value read?
A: Its value is -1.21% (inactive).

Q: Which “activation” value does the source give for COc1ccc(OCC(=O)Nc2nnc(-c3ccco3)s2)cc1 here?
A: Its value is -6.29% (inactive).

Q: Which “activation” value does the source give for COc1ccc(C)cc1NC(=O)CCCN1C(=O)NC(C)(C)C1=O here?
A: Its value is -6.41% (inactive).

Q: With CCCCN(C(=O)C1=NN(c2cc(C)ccc2C)C(=O)CC1)c1c(N)n(CCC)c(=O)[nH]c1=O as the molecule, how does the “activation” value read?
A: The value was -0.22% (inactive).
